# Measured values taken from PubChem BioAssay (NCATS).
# Values joined by “and” are separate entries in the source; they are usually repeats but may differ in a detail not shown here. Identical values can stand only once. Values without a mark were called inactive. Results filed as inconclusive are left out. Where a call stands in place of a potency, no number is given. Active and inactive are the calls of the source. Unless noted, the call rests on the fitted dose curve; in most records, active means well fitted curve in the direction sought with a large enough effect; inconclusive means small, poorly fitted or top-dose-only effect, or another doubt; inactive means no such curve, though single readings can be large; an effect the other way counts as inactive or inconclusive.
# Key:
# [1] = test system: MKL-2; assay: qHTS assay to identify novel small-molecules to repurpose for Merkel cell carcinoma treatment (AID 1296009); settings: MCC and control cell lines, CellTiter-Glo viability, 72 h; series mostly up to 46 µM; further: nearly all actives have a fitted effect of over 60% in size
# Outline: (§1)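 Cell viability measured by CellTiter-Glo following 72 hr compound treatment at 37 degree celsius, with NPC and MIPE libraries tested in 8- and 11-point concentration series.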
# [2] = test system: UISO; assay: as above; settings: MCC and control cell lines, CellTiter-Glo viability, 72 h; series mostly up to 46 µM
# Outline: as §1
# [3] = test system: WaGa; assay: as above; settings: MCC and control cell lines, CellTiter-Glo viability, 72 h; series mostly up to 46 µM
# Outline: as §1
# [4] = test system: C33A; assay: Primary qHTS to identify gynecologic anti-cancer compounds using libraries of approved drugs and bioactive compounds (AID 1345084); settings: Gynecologic cancer cell panel viability, ATPlite luminescence, 48 h; series mostly up to 57.5 µM; further: nearly all actives have a fitted effect of over 55% in size
# Outline: (§2)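 Cells, 1,000 per well, plated 16 h, then exposed 48 h at 37 C to compounds. Viability by ATPlite luminescence after 15 min at room temperature.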
# [5] = test system: CAOV3; assay: as above; settings: Gynecologic cancer cell panel viability, ATPlite luminescence, 48 h; series mostly up to 57.5 µM
# Outline: as §2
# [6] = test system: CASKI; assay: as above; settings: Gynecologic cancer cell panel viability, ATPlite luminescence, 48 h; series mostly up to 57.5 µM
# Outline: as §2
# [7] = test system: Es-2; assay: as above; settings: Gynecologic cancer cell panel viability, ATPlite luminescence, 48 h; series mostly up to 57.5 µM
# Outline: as §2
# [8] = test system: HeLa; assay: as above; settings: Gynecologic cancer cell panel viability, ATPlite luminescence, 48 h; series mostly up to 57.5 µM
# Outline: as §2
# [9] = test system: Hek293T; assay: as above; settings: Gynecologic cancer cell panel viability, ATPlite luminescence, 48 h, control line for the selectivity index; series mostly up to 57.5 µM
# Outline: as §2
# [10] = test system: JEG-3; assay: as above; settings: Gynecologic cancer cell panel viability, ATPlite luminescence, 48 h; series mostly up to 57.5 µM
# Outline: as §2
# [11] = test system: PA-1; assay: as above; settings: Gynecologic cancer cell panel viability, ATPlite luminescence, 48 h; series mostly up to 57.5 µM
# Outline: as §2
# [12] = test system: SKOV3; assay: as above; settings: Gynecologic cancer cell panel viability, ATPlite luminescence, 48 h; series mostly up to 57.5 µM
# Outline: as §2
# [13] = test system: Tov-21-G; assay: as above; settings: Gynecologic cancer cell panel viability, ATPlite luminescence, 48 h; series mostly up to 57.5 µM
# Outline: as §2
# [14] = test system: Tov112D; assay: as above; settings: Gynecologic cancer cell panel viability, ATPlite luminescence, 48 h; series mostly up to 57.5 µM
# Outline: as §2
# [15] = Drug repurposing screens with cells derived from glioblastoma tumor samples (AID 1345199); settings: GBM patient neurospheres viability, ATP luminescence, 48 h; further: nearly all actives have a fitted effect of over 40% in size; further: potency means the concentration at half of the fitted maximal effect
# Outline: (§3)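 Primary testing used CD133+ neurospheres from four GBM patients, seven concentrations, 48 h exposure and ATP-based viability; confirmation added three slower-growing patient lines.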
# [16] = test system: OV90; assay: Primary qHTS to identify gynecologic anti-cancer compounds using libraries of approved drugs and bioactive compounds (AID 1345084); settings: Gynecologic cancer cell panel viability, ATPlite luminescence, 48 h; series mostly up to 57.5 µM; further: nearly all actives have a fitted effect of over 55% in size
# Outline: as §2
# [17] = test system: astro; assay: Drug repurposing screens with cells derived from glioblastoma tumor samples (AID 1345199); settings: viability, ATP luminescence, 48 h; series mostly up to 45.9 µM; further: nearly all actives have a fitted effect of over 40% in size; further: potency means the concentration at half of the fitted maximal effect
# Outline: as §3
# [18] = test system: NIH3T3; assay: qHTS assay to identify novel small-molecules to repurpose for Merkel cell carcinoma treatment (AID 1296009); settings: MCC and control cell lines, CellTiter-Glo viability, 72 h; at 44.8 µM (top of the series) unless noted; further: nearly all actives have a fitted effect of over 60% in size
# Outline: as §1
# [19] = target: Nuclear receptor subfamily 1 group I member 2 (Rattus norvegicus) (UniProt Q9R1A7); assay: qHTS assay for small molecule activators of the rat pregnane X receptor (rPXR) signaling pathway (AID 651751; call rule not given here); settings: rPXR reporter cells, luciferase (One-Glo), 24 h
# Nuclear receptor subfamily 1 group I member 2 (Rattus norvegicus), sequence (Q9R1A7 whole entry, looked up): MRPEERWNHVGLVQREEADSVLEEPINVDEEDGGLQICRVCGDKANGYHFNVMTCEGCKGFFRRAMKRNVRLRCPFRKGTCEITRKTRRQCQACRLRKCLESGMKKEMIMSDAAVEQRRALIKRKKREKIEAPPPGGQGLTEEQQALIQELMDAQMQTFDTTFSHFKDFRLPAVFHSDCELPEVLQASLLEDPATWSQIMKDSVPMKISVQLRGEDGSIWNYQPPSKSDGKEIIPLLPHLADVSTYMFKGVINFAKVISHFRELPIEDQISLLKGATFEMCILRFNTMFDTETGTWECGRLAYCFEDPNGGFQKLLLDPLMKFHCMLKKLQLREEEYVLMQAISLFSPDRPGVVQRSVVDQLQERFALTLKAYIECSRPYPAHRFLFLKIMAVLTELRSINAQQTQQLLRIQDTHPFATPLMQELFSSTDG
# [20] = at 45.9 µM (top of the series), tumour line B
# [21] = at 45.9 µM (top of the series), tumour line D
# [22] = at 46.1 µM (top of the series), tumour line C
# [23] = at 20 µM (top of the series), tumour line C
# [24] = at 21.2 µM (top of the series), tumour line B
# [25] = at 21.2 µM (top of the series), tumour line D
# [26] = at 46 µM (top of the series), tumour line A
smiles,measurement,setting,value
Cc1[nH]cnc1CN1CCc2c(c3ccccc3n2C)C1=O,Potency,[1],inactive
same,Potency,[2],inactive
same,Potency,[3],inactive
same,Potency,[4],inactive
same,Potency,[5],inactive
same,Potency,[6],inactive
same,Potency,[7],inactive
same,Potency,[8],inactive
same,Potency,[9],inactive
same,Potency,[10],inactive
same,Potency,[11],inactive
same,Potency,[12],inactive
same,Potency,[13],inactive
same,Potency,[14],inactive
same,"activity, negative = cell killing",[15]; [20],-8.52%
same,"activity, negative = cell killing",[15]; [21],-4.04%
same,"activity, negative = cell killing",[15]; [22],-28.6%
same,Potency,[15]; tumour line A,10 µM (active)
Cc1ccc(C(=O)c2ccc(CC(=O)O)n2C)cc1,Potency,[1],inactive
same,Potency,[2],inactive
same,Potency,[3],inactive
same,Potency,[4],inactive
same,Potency,[5],inactive
same,Potency,[6],inactive
same,Potency,[7],inactive
same,Potency,[8],inactive
same,Potency,[9],inactive
same,Potency,[10],inactive
same,Potency,[16],inactive
same,Potency,[11],inactive
same,Potency,[12],inactive
same,Potency,[13],inactive
same,Potency,[14],inactive
same,"activity, negative = cell killing",[15]; [23],-5.11%
same,"activity, negative = cell killing",[15]; [24],-9.02%
same,"activity, negative = cell killing",[15]; [25],-3.08%
same,"activity, negative = cell killing","[15]; at 21.3 µM (top of the series), tumour line A",-10.3%
same,Potency,[17],inactive
CCOc1ccc2nc(S(N)(=O)=O)sc2c1,Potency,[1],inactive
same,outcome,[18],inactive
same,Potency,[3],inactive
same,Potency,[4],inactive
same,Potency,[6],inactive
same,Potency,[7],inactive
same,Potency,[8],inactive
same,Potency,[9],inactive
same,Potency,[10],inactive
same,Potency,[16],inactive
same,Potency,[11],inactive
same,Potency,[13],inactive
same,Potency,[14],inactive
same,"activity, negative = cell killing",[15]; [20],-0.995%
same,"activity, negative = cell killing",[15]; [21],-17.7%
same,"activity, negative = cell killing",[15]; [22],1.48%
same,Potency,[17],inactive
CC(=O)c1ccc(OCC(=O)N2CCCCC2)cc1,Potency,[1],inactive
same,outcome,[18],inactive
same,Potency,[2],inactive
same,Potency,[3],inactive
same,Potency,[4],inactive
same,Potency,[5],inactive
same,Potency,[6],inactive
same,Potency,[7],inactive
same,Potency,[8],inactive
same,Potency,[9],inactive
same,Potency,[10],inactive
same,Potency,[16],inactive
same,Potency,[11],inactive
same,Potency,[12],inactive
same,Potency,[13],inactive
same,Potency,[14],inactive
same,"activity, negative = cell killing",[15]; [20],-9.55%
same,"activity, negative = cell killing",[15]; [21],-17.5%
same,"activity, negative = cell killing",[15]; [26],-29.4%
same,"activity, negative = cell killing",[15]; [22],-5.72%
same,Potency,[17],inactive
CC(N)C(=O)OC(C)(C)Cc1ccc(Cl)cc1 (stereo unspecified),Potency,[1],inactive
same,Potency,[2],inactive
same,Potency,[3],inactive
same,Potency,[4],inactive
same,Potency,[5],inactive
same,Potency,[6],inactive
same,Potency,[7],inactive
same,Potency,[8],inactive
same,Potency,[10],inactive
same,Potency,[16],inactive
same,Potency,[11],inactive
same,Potency,[12],inactive
same,Potency,[13],inactive
same,Potency,[14],inactive
same,"activity, negative = cell killing",[15]; [20],-21.1%
same,"activity, negative = cell killing",[15]; [21],-21.2%
same,Potency,[15]; tumour line A,20 µM (active)
same,Potency,[17],inactive
CC(C)(C)c1nnc(NS(=O)(=O)c2ccc(N)cc2)s1,Potency,[1],inactive
same,Potency,[2],inactive
same,Potency,[3],inactive
same,Potency,[4],inactive
same,Potency,[5],inactive
same,Potency,[6],inactive
same,Potency,[7],inactive
same,Potency,[8],inactive
same,Potency,[9],inactive
same,Potency,[10],inactive
same,Potency,[16],inactive
same,Potency,[11],inactive
same,Potency,[12],inactive
same,Potency,[13],inactive
same,Potency,[14],inactive
CN(C)CCn1nnnc1SCC1=C(C(=O)O)N2C(=O)[C@@H](NC(=O)Cc3csc(N)n3)[C@H]2SC1,Potency,[1],inactive
same,outcome,[18],inactive
same,Potency,[2],inactive
same,Potency,[3],inactive
same,Potency,[4],inactive
same,Potency,[5],inactive
same,Potency,[6],inactive
same,Potency,[7],inactive
same,Potency,[8],inactive
same,Potency,[9],inactive
same,Potency,[10],inactive
same,Potency,[16],inactive
same,Potency,[11],inactive
same,Potency,[12],inactive
same,Potency,[13],inactive
same,Potency,[14],inactive
same,"activity, negative = cell killing",[15]; [23],7.42%
same,"activity, negative = cell killing",[15]; [24],-1.03%
same,"activity, negative = cell killing",[15]; [25],-12.5%
CN1CC(=O)N/C1=N/C(=O)Nc1cccc(Cl)c1,Potency,[1],inactive
same,Potency,[2],inactive
same,Potency,[3],inactive
same,Potency,[4],inactive
same,Potency,[5],inactive
same,Potency,[6],inactive
same,Potency,[7],inactive
same,Potency,[8],inactive
same,Potency,[9],inactive
same,Potency,[10],inactive
same,Potency,[16],inactive
same,Potency,[11],inactive
same,Potency,[12],inactive
same,Potency,[13],inactive
same,Potency,[14],inactive
same,"activity, negative = cell killing",[15]; [20],-4.72% and 3.17%
same,"activity, negative = cell killing",[15]; [21],-5.4% and -21.8%
same,"activity, negative = cell killing",[15]; [22],-23.8% and 2.92%
same,Potency,[17],inactive
O=C(OCc1ccccc1)c1ccccc1,Potency,[1],inactive
same,Potency,[2],inactive
same,Potency,[3],inactive
same,Potency,[4],inactive
same,Potency,[5],inactive
same,Potency,[6],inactive
same,Potency,[7],inactive
same,Potency,[8],inactive
same,Potency,[9],inactive
same,Potency,[10],inactive
same,Potency,[16],inactive
same,Potency,[11],inactive
same,Potency,[12],inactive
same,Potency,[13],inactive
same,Potency,[14],inactive
same,"activity, negative = cell killing",[15]; [20],-4.23%
same,"activity, negative = cell killing",[15]; [21],-19%
same,"activity, negative = cell killing",[15]; [26],-13.2%
same,"activity, negative = cell killing",[15]; [22],-10.1%
same,Potency,[17],inactive
same,max response,[19],-3.55%
Nc1c(CC(=O)O)cccc1C(=O)c1ccc(Br)cc1,Potency,[1],inactive
same,Potency,[2],inactive
same,Potency,[3],inactive
same,Potency,[4],inactive
same,Potency,[5],inactive
same,Potency,[6],inactive
same,Potency,[7],inactive
same,Potency,[8],inactive
same,Potency,[9],inactive
same,Potency,[10],inactive
same,Potency,[16],inactive
same,Potency,[11],inactive
same,Potency,[12],inactive
same,Potency,[13],inactive
same,Potency,[14],inactive
same,"activity, negative = cell killing",[15]; [20],-6.17%
same,"activity, negative = cell killing",[15]; [21],-6.69%
same,"activity, negative = cell killing",[15]; [26],-19.8%
same,"activity, negative = cell killing",[15]; [22],10.2%
CCCCCCCCCCCC(=O)[O][Sn]([CH2]CCC)([CH2]CCC)[O]C(=O)CCCCCCCCCCC,Potency,[1],inactive
same,Potency,[2],inactive
same,Potency,[3],inactive
same,Potency,[4],inactive
same,Potency,[5],inactive
same,Potency,[6],inactive
same,Potency,[7],inactive
same,Potency,[8],inactive
same,Potency,[9],inactive
same,Potency,[10],inactive
same,Potency,[16],inactive
same,Potency,[11],inactive
same,Potency,[12],inactive
same,Potency,[13],inactive
same,Potency,[14],inactive
same,"activity, negative = cell killing",[15]; [20],-6.49%
same,"activity, negative = cell killing",[15]; [21],-3.33%
same,"activity, negative = cell killing",[15]; [26],-28.7%
same,"activity, negative = cell killing",[15]; [22],-3.83%
